Bioassay records (PubChem)
PfHsp90 set2 = inhibits growth of yeast expressing Plasmodium falciparum Hsp90 | S. cerevisiae expressing PfHsp90, BacTiter-Glo ATP, 48 h; yeast lacking PDR1 and PDR3 efflux regulators | inhibition, % at 9.4 µM | AID 504621 | hit rate 0.32% among 310,000;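 active = every replicate shows inhibition above about 80%, whatever the replicate mean, limit read from the data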;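 also: 0% = DMSO neutral controls and 100% = 20 µM radicicol positive controls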
SKKanGAS inh = SKKanGAS growth inhibition; inhibition, % at 7.5 µM; S. pyogenes SKKanGAS, kanamycin growth, BacTiter-Glo, 6 h; AID 1662; hit rate 1.3% among 300,000;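 active = mean replicate score, as percent of positive control median, at least 50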;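 also: strain carries kanamycin resistance gene driven by streptokinase promoter and grows in 40 µg/ml kanamycin; loss of luminescence reflects streptokinase promoter inhibition or plain growth inhibition; 0% = median of DMSO wells and 100% = positive control at its reference dose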
TIM10 inh = growth inhibitors of TIM10 yeast strain; S. cerevisiae TIM10 strain growth, BacTiter-Glo luminescence, 24 h; inhibition, % at 10 µM; hit rate 1.4% among 330,000; AID 463195;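 active = inhibition of 40% or more at the single tested concentration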;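 also: wild-type TIM10 isogenic control strain grown at permissive 25 °C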
tim23-1 inh = inhibits growth of tim23-1 mutant yeast; S. cerevisiae tim23-1 growth, BacTiter-Glo luminescence, 24 h; inhibition, % at 20 µM; hit rate 1.3% among 330,000; AID 463212;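 active = growth inhibition of the mutant yeast at or above 50%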;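 also: temperature-sensitive mutant grown at 25 °C; plate controls were DMSO-treated mutant yeast for no effect and medium wells lacking yeast for full effect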
tim10-1 inh = growth inhibitors of tim10-1 mutant yeast. hit rate 2.2% among 330,000. AID 463190. S. cerevisiae tim10-1 ts strain growth, BacTiter-Glo, 24 h. inhibition, % at 20 µM;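 active = inhibition of at least 40%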;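 also: mutant grown at 25 °C; 0% = DMSO wells with yeast and 100% = wells holding no yeast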
tim10-1 confirm = confirmation of tim10-1 mutant yeast growth inhibitors. S. cerevisiae tim10-1 ts strain growth, BacTiter-Glo, 24 h. shares compounds with tim10-1 inh. AID 463213. inhibition, % at 20 µM. hit rate 56% among 7,400;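 active = inhibition of yeast growth at or above a set limit in either of two repeat tests at 20 µM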;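 also: tim10-1 mutant grown at permissive 25 °C to find synthetic lethal compounds; 0% = DMSO yeast wells and 100% = medium wells without yeast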
The depositor's hits bear a star. Hits are enriched below; roughly 4.4% of the tested compounds scored in any of these assays.

C/C(=N\Nc1cc(C(F)(F)F)ccc1Cl)c1ccccc1O was read as PfHsp90 set2 13.1, SKKanGAS inh 14.8, TIM10 inh 33.3, tim23-1 inh 25.3, tim10-1 inh 46.7* and tim10-1 confirm 38.3*.
Screening O=C(Nc1ccccc1F)c1ccc(C(=O)c2ccccc2)cc1 returned PfHsp90 set2 3.3, SKKanGAS inh -0.4, TIM10 inh 16.1, tim23-1 inh 21.5 and tim10-1 inh 20.8.
Screening COC(=O)c1c(C)[nH]c(C(=O)COC(=O)CCNS(=O)(=O)c2cccc(C(F)(F)F)c2)c1C returned PfHsp90 set2 -40.1, TIM10 inh -0.3, tim23-1 inh -7.0 and tim10-1 inh -17.1.
Screening O=C(CN1C(=O)/C(=C\c2cccc(Br)c2)Oc2ccccc21)NCCCN1CCOCC1 returned PfHsp90 set2 -4.4, SKKanGAS inh -10.3, TIM10 inh 20.9, tim23-1 inh 32.4, tim10-1 inh 43.7* and tim10-1 confirm 25.5.
For O=C(CSc1ccccn1)N1CCN(c2cccc(Cl)c2)CC1 the results were PfHsp90 set2 14.4, SKKanGAS inh -6.4, TIM10 inh 14.2, tim23-1 inh 17.8, tim10-1 inh 43.2* and tim10-1 confirm 17.4.
For CC(OC(=O)CNS(=O)(=O)c1ccc2ccccc2c1)C(=O)N(C)c1ccccc1 (stereo not drawn) the results were PfHsp90 set2 0.1, SKKanGAS inh -6.8, TIM10 inh 16.5, tim23-1 inh 24.1 and tim10-1 inh 20.6.
For CCc1cccc(NC(=O)C2CCCN2S(=O)(=O)c2ccc3c(c2)CC(C)N3C(C)=O)c1 (stereo not drawn) the results were PfHsp90 set2 -35.2, SKKanGAS inh 5.0, TIM10 inh 3.7, tim23-1 inh 21.5 and tim10-1 inh 12.3.
For Cc1cc(=O)oc2cc(OCC(=O)N3CCC(C(N)=O)CC3)ccc12 the results were PfHsp90 set2 -5.5, SKKanGAS inh 2.9, TIM10 inh -12.7, tim23-1 inh -12.5 and tim10-1 inh 21.4.
Screening Cc1ccc(-n2c(C)cc(/C=C3\SC(=O)NC3=O)c2C)cc1 returned PfHsp90 set2 7.5, SKKanGAS inh 31.1, TIM10 inh 14.7, tim23-1 inh 4.9 and tim10-1 inh 16.5.
Screening CCn1c(O)c(N=NC(=O)c2cccnc2)c2cc(Br)ccc21 returned PfHsp90 set2 7.8, SKKanGAS inh -4.2, TIM10 inh -1.3, tim23-1 inh -7.1 and tim10-1 inh -0.6.
Screening O=C(c1csc2c1CCCC2)N1CCN(c2ncccn2)CC1 returned PfHsp90 set2 8.6, SKKanGAS inh 3.9, TIM10 inh 21.4, tim23-1 inh 15.9 and tim10-1 inh 21.8.
COc1cc(Br)ccc1C1CC(=O)C(C)C(c2ccc(Br)cc2OC)N1 (stereo not drawn) was read as PfHsp90 set2 22.8, SKKanGAS inh 31.7, TIM10 inh 20.2, tim23-1 inh 26.4, tim10-1 inh 52.6* and tim10-1 confirm 10.2.
Screening O=C(CSc1nnnn1-c1ccccc1)N1CCCc2ccccc21 returned PfHsp90 set2 -17.6, SKKanGAS inh 20.7, TIM10 inh 22.0, tim23-1 inh 32.3, tim10-1 inh 43.4* and tim10-1 confirm 17.4.
`CC(C)(C)C(=O)OCc1nc(-c2ccc(Cl)cc2)cs1` gave PfHsp90 set2 -17.0, SKKanGAS inh 18.8, TIM10 inh 24.5, tim23-1 inh 23.0, tim10-1 inh 44.7* and tim10-1 confirm 42.0*.
Screening O=C(CCc1ccccc1)C(=O)N1CCCC(C(=O)c2cccc(Cl)c2)C1 (stereo not drawn) returned PfHsp90 set2 -20.6, SKKanGAS inh -8.4, TIM10 inh 25.1, tim23-1 inh 22.9, tim10-1 inh 40.0* and tim10-1 confirm 27.8.
`O=C(Nc1ccc(NC(=O)c2cccs2)cc1Cl)c1ccco1` gave PfHsp90 set2 7.1, SKKanGAS inh -0.6, TIM10 inh 18.5, tim23-1 inh 34.2 and tim10-1 inh -11.2.
For CCCN(CC(=O)Nc1ccccc1C)C(=O)CCl the results were PfHsp90 set2 -7.3, SKKanGAS inh -2.3, TIM10 inh 34.7, tim23-1 inh 31.4, tim10-1 inh 40.8* and tim10-1 confirm 23.4.
For COC(=O)c1ccc(NS(=O)(=O)c2ccc(SC)cc2)cc1 the results were PfHsp90 set2 29.2, SKKanGAS inh -2.7, TIM10 inh 13.2, tim23-1 inh 31.5, tim10-1 inh 40.5* and tim10-1 confirm 20.8.
For Nc1cc(SCc2ccc(Cl)cc2Cl)ncn1 the results were PfHsp90 set2 19.8.
Cn1cccc1C(=O)NC(=O)COC(=O)c1ccc(S(C)(=O)=O)c([N+](=O)[O-])c1 was read as PfHsp90 set2 -4.6, TIM10 inh 35.3, tim23-1 inh 39.9, tim10-1 inh 40.9* and tim10-1 confirm 32.5*.
`COCCCN1C(=O)C(=O)/C(=C(/O)c2ccc(S(=O)(=O)N3CCOCC3)cc2)C1c1cccc(Cl)c1` (stereo not drawn) gave PfHsp90 set2 4.7, SKKanGAS inh 1.0, TIM10 inh -4.0, tim23-1 inh 3.5 and tim10-1 inh 6.8.
O=C(Nc1nc(-c2ccccn2)cs1)c1ccc(Cl)s1 was read as PfHsp90 set2 65.6, SKKanGAS inh 101.8*, TIM10 inh -0.4, tim23-1 inh 35.2, tim10-1 inh 51.1* and tim10-1 confirm 30.4.
Screening Cc1nnc(N/N=C/c2cc([N+](=O)[O-])c(N3CCC(C)CC3)cc2N2CCC(C)CC2)n1N returned SKKanGAS inh 32.9, TIM10 inh 26.7, tim23-1 inh 32.8 and tim10-1 inh 34.1.
Cc1ccc(-c2cc(-c3ccccc3)nc(N/N=C/c3cccnc3)n2)cc1 was read as PfHsp90 set2 -2.2, TIM10 inh 16.2, tim23-1 inh 15.9, tim10-1 inh 44.4* and tim10-1 confirm 24.7.
For O=C(Nc1nc2ccc(F)cc2s1)c1cccs1 the results were PfHsp90 set2 1.9, SKKanGAS inh 8.5, TIM10 inh 33.9, tim23-1 inh 36.0, tim10-1 inh 41.4* and tim10-1 confirm 31.9*.
For CCCC(=O)NC(=S)Nc1cccc(NC(=O)c2ccc(Cl)cc2Cl)c1 the results were PfHsp90 set2 -15.2, SKKanGAS inh 9.6, TIM10 inh 5.4, tim23-1 inh 2.3 and tim10-1 inh 7.7.
For Cc1ccc(S(=O)(=O)Nc2c(C)ccc3nsnc23)cc1 the results were PfHsp90 set2 8.3, SKKanGAS inh 0.4, TIM10 inh -4.6, tim23-1 inh 33.2, tim10-1 inh 42.4* and tim10-1 confirm 14.1.
Screening O=C(NCc1ccccc1)c1ccc(NC(=O)c2ccccc2F)cc1 returned PfHsp90 set2 2.1, SKKanGAS inh -2.6, TIM10 inh -14.4, tim23-1 inh -2.3 and tim10-1 inh -16.3.
CSc1cccc(NC(=O)CNC(=O)C2CCCCC2)c1 was read as PfHsp90 set2 -11.4, SKKanGAS inh 29.7, TIM10 inh -0.2, tim23-1 inh 19.0 and tim10-1 inh 9.2.
